Laboratory results as given in PubChem BioAssay AID1259372 (The Scripps Research Institute Molecular Screening Center, 2018).
Out of some 4,700 compounds screened, about 760 (16%) were called active. Only a sample is shown. Values without a mark were called inactive.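 The calls were made as follows: active = inhibition above a cutoff derived from the DMSO control wells (cut at about 28% in these data); inactive = the rest.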

What follows are compounds tested against Microphthalmia-associated transcription factor (Homo sapiens) (UniProt O75030) (assay: MITF inhibitors, retest of hits, confirmation, biochemical, AlphaScreen, triplicate (AID 1259372)). Settings: AlphaScreen MITF homodimerization, biotin/His-MITF beads; at 2.6 µM; hits give high values.
Microphthalmia-associated transcription factor (Homo sapiens), sequence (O75030 whole entry, looked up): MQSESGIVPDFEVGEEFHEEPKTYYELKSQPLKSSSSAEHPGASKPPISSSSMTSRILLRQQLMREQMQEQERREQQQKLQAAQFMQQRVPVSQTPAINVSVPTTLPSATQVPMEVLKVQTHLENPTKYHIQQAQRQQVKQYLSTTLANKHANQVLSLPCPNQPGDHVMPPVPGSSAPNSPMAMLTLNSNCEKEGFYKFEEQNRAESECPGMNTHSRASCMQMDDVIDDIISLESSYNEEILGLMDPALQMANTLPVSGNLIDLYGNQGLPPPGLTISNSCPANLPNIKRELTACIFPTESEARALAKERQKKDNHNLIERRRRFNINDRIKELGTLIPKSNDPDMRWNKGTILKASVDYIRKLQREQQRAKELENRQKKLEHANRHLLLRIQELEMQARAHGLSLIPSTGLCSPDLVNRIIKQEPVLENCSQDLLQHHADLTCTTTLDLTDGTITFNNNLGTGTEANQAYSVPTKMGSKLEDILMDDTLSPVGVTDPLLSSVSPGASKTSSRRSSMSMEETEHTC

In the case of `COc1cc(NC(=O)CCc2nc(C3=CCN(C)CC3)no2)cc(OC)c1OC`, the inhibition is reported as 66.9% (active).
In the case of `CCOC(=O)C1C2NC(=S)N(CC)C1(C)Oc1ccc(Cl)cc12` (stereo not given), the inhibition is reported as 33.4% (active).

Going from `CCC(C)N1CCN(Cc2cccc(OC)c2)CC1` (stereo not given) to `CCC(C)N1CCN(Cc2ccc(SC)cc2)CC1` (stereo not given), the inhibition falls from 13.4% to 3.6%.

First: CCC(CC)N1CCN(Cc2ccc(F)cc2)CC1
Second: COc1ccc(CN2CCN(Cc3ccccc3)CC2)cc1C
The inhibition of the first is higher: 3.06% for the first, -1.48% for the second.

Compared with `CSc1ccccc1NC(=O)CN(C)CC(=O)Nc1ccc(C#N)c(Cl)c1`, `Fc1ccccc1CN1CCN(Cc2ccccc2F)CC1` is higher in inhibition: 4.26% for the first, 4.39% for the second.

Compared with `CCOC(=O)C1C2NC(=S)N(c3ccc(F)cc3)C1(C)Oc1c(OCC)cccc12` (stereo not given), `CN1CCC(N(C)c2ncnc3scc(-c4ccc(Cl)cc4)c23)CC1` is lower in inhibition: 24.2% for the first, -5.93% for the second.
